A short description of test [1]: Nuclear factor erythroid 2-related factor 2/antioxidant responsive element (Nrf2/ARE) small molecule agonists: qHTS cell viability counter screen in human keratinocytes (AID 1919968; active means well fitted curve in the direction sought with a large enough effect in the repeat runs; an effect the other way counts as inactive or inconclusive; further: nearly all actives have a fitted effect of over 55% in size). A digest of the protocol:
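In human HaCaT keratinocytes stably expressing an ARE-driven luciferase, compound exposure lasted 23 h at 37 C under 5% CO2. Viable cells are quantified with a protease-based fluorogenic reagent (CellTiter-Fluor) read 1 h after addition.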
(In general: qHTS replaces the single test concentration by a dilution series.)

A short description of test [2]: Nuclear factor erythroid 2-related factor 2/antioxidant responsive element (Nrf2/ARE) small molecule agonists: luciferase reporter gene qHTS assay in human keratinocytes (AID 1919969; further: nearly all actives have a fitted effect of over 35% in size; further: potency means the concentration at half of the fitted maximal effect). (In general: In a reporter assay the amount or activity of a reporter protein is the signal.)
The target in test [3] is Gonadotropin-releasing hormone receptor (Homo sapiens) (UniProt P30968). Nature of the test: Human gonadotropin-releasing hormone receptor (GnRHR) small molecule agonists, calcium flux assay in GnRHR-HEK293 cells (AID 1920063). Further: nearly all actives have a fitted effect of over 35% in size. A digest of the protocol:
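Intracellular calcium rise is the read-out: engineered human GnRHR HEK293 cells, dye-loaded, are exposed to DMSO-dissolved compounds and fluorescence at Ex/Em 480/540 is tracked for 3 min.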
(A change in cytosolic calcium serves as a functional read-out for many receptors and channels.)

The target in test [4] is KiSS-1 receptor (Homo sapiens) (UniProt Q969F8). Description: Human kisspeptin (KISS1R) small molecule agonists, calcium flux assay in KISS1R-HEK293 cells (AID 1920064; active means well fitted curve in the direction sought with a large enough effect in the repeat runs; an effect the other way counts as inactive or inconclusive). A digest of the protocol: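 Concentration-response testing used 15 concentrations in triplicate on human KISS1R-expressing HEK293 cells. Calcium-dependent fluorescence (Ex/Em 480/540) was followed kinetically for 3 min after compound transfer.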
Sequence of KiSS-1 receptor (Homo sapiens) (Q969F8 whole entry, looked up): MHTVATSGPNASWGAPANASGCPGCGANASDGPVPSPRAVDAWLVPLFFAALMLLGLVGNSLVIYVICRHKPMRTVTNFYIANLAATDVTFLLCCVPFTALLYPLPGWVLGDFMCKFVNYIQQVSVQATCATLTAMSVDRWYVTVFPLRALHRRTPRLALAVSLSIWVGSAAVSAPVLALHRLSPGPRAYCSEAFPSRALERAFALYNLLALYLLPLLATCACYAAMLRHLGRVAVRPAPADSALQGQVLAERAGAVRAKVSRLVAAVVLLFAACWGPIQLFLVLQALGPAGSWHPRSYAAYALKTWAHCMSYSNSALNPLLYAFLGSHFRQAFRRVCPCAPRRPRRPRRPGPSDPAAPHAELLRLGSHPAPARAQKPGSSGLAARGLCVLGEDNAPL

The nature of test [5]: G protein-coupled receptor (GPCR) small molecule agonists, calcium flux assay: HEK293 wild type cell line counter screen (AID 1920065). A digest of the protocol: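 Fluorescence intensity signals activation. After overnight (18 h) culture and a 1 h calcium dye load at 37 C, compounds are added by pin tool and the plate read at 480/540 nm for 3 min in 1 s steps.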
The nature of test [6]: p53 small molecule agonists, cell-based qHTS assay with human liver microsomes (AID 1963577).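 Further: p53 response element beta-lactamase reporter cells with liver microsomes plus NADPH.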 The method in brief:
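p53RE-bla cells; 5 h settle, 37 C/5% CO2; cpd + HLM 0.5 mg/mL + NADPH 0.5 mg/mL (final); 16 h 37 C; LiveBLAzer 2 h RT dark; fluorescence readout.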

A short description of test [7]: p53 small molecule agonists, cell-based qHTS assay with rat liver microsomes (AID 1963578). A digest of the protocol: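 Rat liver microsome activation: microsomes 0.5 mg/mL, NADPH 0.5 mg/mL final; p53RE-bla cells, 16 h 37 C; LiveBLAzer readout, 2 h RT dark.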
Test [8] is described as follows: p53 small molecule agonists, cell-based qHTS assay with human liver microsomes: qHTS cell viability counter screen (AID 1963579). Further: nearly all actives have a fitted effect of over 45% in size. A digest of the protocol: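 Luminescent CellTiter-Glo read-out, 30 min at room temperature, gauged cytotoxicity in p53RE-bla cells exposed 16 h at 37 C to DMSO-dissolved compounds with metabolic activation by human liver microsomes and NADPH, each 0.5 mg/mL final.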

The nature of test [9]: p53 small molecule agonists, cell-based qHTS assay with rat liver microsomes: qHTS cell viability counter screen (AID 1963580). Further: nearly all actives have a fitted effect of over 45% in size. The method in brief: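 After the beta-lactamase ratio was read, CellTiter-Glo was added to the same wells and luminescence measured at 30 min; cells had been treated 16 h at 37 C with compounds, rat liver microsomes and NADPH (0.5 mg/mL final each).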

A short description of test [10]: p53 small molecule agonists, cell-based qHTS assay: qHTS cell viability counter screen (AID 1963581). Further: nearly all actives have a fitted effect of over 45% in size. A digest of the protocol:
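Luminescence from CellTiter-Glo, reflecting ATP content, serves as the cytotoxicity measure; it is taken after the 2 h reporter substrate step in HCT-116 p53RE-bla cells dosed for 16 h at 37 C.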

Test [11] is described as follows: p53 small molecule agonists, cell-based qHTS assay (AID 1963582; active means well fitted activation curve with a large enough effect in the signal ratio in the repeat runs, not every such curve was filed as active; the % refers to the signal ratio). A digest of the protocol:
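After plating, p53RE-bla cells sat 5 h in the incubator; compounds or DMSO vehicle were pinned in; a 16 h incubation at 37 C followed; FRET substrate was added and, 2 h later at RT, fluorescence was measured.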

Test [12] addresses 5-hydroxytryptamine receptor 2A (Homo sapiens) (UniProt P28223). Description: 5-hydroxytryptamine receptor 2A (HTR2A) small molecule agonists, cell-based qHTS assay (AID 1963587). Further: nearly all actives have a fitted effect of over 30% in size. A digest of the protocol:
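CHO cells stably expressing human HTR2A, plated 18 h, loaded with calcium dye 1 h at 37 C. Agonist mode: compounds added and intracellular calcium fluorescence recorded kinetically for 2 min at 1 sec intervals.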

In test [13] the target is Muscarinic acetylcholine receptor M1 (Homo sapiens) (UniProt P11229). Description: Cholinergic receptor muscarinic 1 (CHRM1) small molecule antagonists, cell-based qHTS assay (AID 1963588). Further: nearly all actives have a fitted effect of over 40% in size. Further: potency means the concentration at half of the fitted maximal effect. The method in brief:
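Compounds were tested at 15 concentrations in three independent runs. Dye-loaded CHRM1-CHO cells were exposed 5 min at room temperature before stimulation by acetylcholine added at 50nM. Intracellular calcium was read kinetically on FDSS for 3 min.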

For test [14] the target is unchanged. Nature of the test: Cholinergic receptor muscarinic 1 (CHRM1) small molecule agonists, cell-based qHTS assay (AID 1963589). Further: nearly all actives have a fitted effect of over 35% in size. The method in brief:
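Fluorescent calcium dye reports M1 activation in stably transfected CHO cells. Compounds, 15 concentrations, added after 1 h dye loading at 37 C; kinetic reading at 1 sec intervals.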

Test [15] in a line: cAMP Responsive Elements (CRE) small molecule agonists, cell-based qHTS assay (AID 1963590). A digest of the protocol: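 Compound exposure lasted 3 h at 37 C/5% CO2 in CRE-bla HEK 293T cells grown in assay medium with 10% dialyzed FBS and 25 mM HEPES. Reporter signal came from LiveBLAzer B/G FRET substrate, 2 h, room temperature.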
Test [16] is described as follows: cAMP Responsive Elements (CRE) small molecule antagonists, cell-based qHTS assay (AID 1963591; active means well fitted inhibition curve with a large enough effect in the signal ratio in the repeat runs, not every such curve was filed as active; the % refers to the signal ratio). The method in brief:
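Stimulation used NKH477 at a final 0.25 uM for 3 h in compound-treated CRE-bla HEK293T cells, seeded 18 h beforehand. Reporter activity was measured with LiveBLAzer B/G FRET substrate after 2 h at room temperature.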

Test [17] concerns the target D(2) dopamine receptor (Homo sapiens) (UniProt P14416). Description: Dopamine D2 receptor (DRD2) small molecule agonists, cell-based qHTS assay (AID 1963594). Further: nearly all actives have a fitted effect of over 35% in size. A digest of the protocol: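 HEK293 cells stably expressing human DRD2, pre-treated with PDE inhibitor Ro20-1724 (0.1 mM final) and compound 10 min at room temperature, then stimulated with NKH477 (200nM […]) for 30 min. cAMP read by HTRF (665/620 nm).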

The target is the same in test [18]. Nature of the test: Dopamine D2 receptor (DRD2) small molecule antagonists, cell-based qHTS assay (AID 1963595; active means well fitted inhibition curve with a large enough effect in the signal ratio in the repeat runs, with a control signal flat; the % refers to the signal ratio). The method in brief: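 Antagonist mode in DRD2-HEK293 cells: after compound addition with 0.1 mM Ro20-1724, cells received quinpirole (12 nM) and NKH477 (200 nM) for 30 min at room temperature; HTRF cAMP read after 1 h detection.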
Test [19] has as its target 5-hydroxytryptamine receptor 2A (Homo sapiens) (UniProt P28223). Description: 5-hydroxytryptamine receptor 2A (HTR2A) small molecule antagonists, cell-based qHTS assay (AID 1963586). Further: nearly all actives have a fitted effect of over 45% in size. A digest of the protocol: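 CHO cells stably expressing human HTR2A were plated for 18 h at 37 C, then loaded with calcium dye for 1 h. Compounds were preincubated 5 min at room temperature before DOI (4 nM solution) was added. Kinetic fluorescence was read for 3 min.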

Test [20] addresses Beta-2 adrenergic receptor (Homo sapiens) (UniProt P07550). Nature of the test: Adrenergic beta2 receptor (ADRB2) small molecule antagonists, cell-based qHTS assay (AID 1963592). Further: series mostly up to about 92 µM; nearly all actives have a fitted effect of over 50% in size. The method in brief:
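Assay format: CHO-ADRB2 cells, 18-20hr seeding at 37C/5% CO2, then compound plus 1nM isoproterenol agonist mix for 0.5hr RT. Homogeneous time-resolved fluorescence cAMP detection after 1hr, expressed as 665/615 nm ratio.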

The values that follow come from PubChem BioAssay (Tox21).

Inconclusive results are not listed. The source made the active and inactive calls. Unless noted, the call rests on the fitted dose curve.

Sequence of Gonadotropin-releasing hormone receptor (Homo sapiens) (P30968 whole entry, looked up): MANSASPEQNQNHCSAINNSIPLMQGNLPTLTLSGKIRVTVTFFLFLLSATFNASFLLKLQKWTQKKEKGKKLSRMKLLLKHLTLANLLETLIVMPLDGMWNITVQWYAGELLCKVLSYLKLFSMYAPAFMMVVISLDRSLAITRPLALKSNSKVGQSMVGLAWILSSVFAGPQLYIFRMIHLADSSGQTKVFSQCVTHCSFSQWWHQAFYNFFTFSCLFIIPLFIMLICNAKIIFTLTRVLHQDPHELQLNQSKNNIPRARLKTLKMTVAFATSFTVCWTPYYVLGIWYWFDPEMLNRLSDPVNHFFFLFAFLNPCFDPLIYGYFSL
Sequence of D(2) dopamine receptor (Homo sapiens) (P14416 whole entry, looked up): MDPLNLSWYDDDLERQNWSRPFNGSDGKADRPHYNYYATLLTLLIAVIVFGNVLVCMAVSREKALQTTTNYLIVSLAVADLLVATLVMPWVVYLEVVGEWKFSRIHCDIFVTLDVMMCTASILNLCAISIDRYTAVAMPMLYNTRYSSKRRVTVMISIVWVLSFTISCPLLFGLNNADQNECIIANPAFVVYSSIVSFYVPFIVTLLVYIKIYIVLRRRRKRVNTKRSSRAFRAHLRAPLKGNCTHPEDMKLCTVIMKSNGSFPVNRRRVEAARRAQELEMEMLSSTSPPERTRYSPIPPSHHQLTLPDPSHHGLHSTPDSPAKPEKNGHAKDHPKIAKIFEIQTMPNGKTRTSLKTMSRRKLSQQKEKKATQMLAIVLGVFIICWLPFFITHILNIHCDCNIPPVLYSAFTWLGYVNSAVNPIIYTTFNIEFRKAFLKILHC
Sequence of Beta-2 adrenergic receptor (Homo sapiens) (P07550 whole entry, looked up): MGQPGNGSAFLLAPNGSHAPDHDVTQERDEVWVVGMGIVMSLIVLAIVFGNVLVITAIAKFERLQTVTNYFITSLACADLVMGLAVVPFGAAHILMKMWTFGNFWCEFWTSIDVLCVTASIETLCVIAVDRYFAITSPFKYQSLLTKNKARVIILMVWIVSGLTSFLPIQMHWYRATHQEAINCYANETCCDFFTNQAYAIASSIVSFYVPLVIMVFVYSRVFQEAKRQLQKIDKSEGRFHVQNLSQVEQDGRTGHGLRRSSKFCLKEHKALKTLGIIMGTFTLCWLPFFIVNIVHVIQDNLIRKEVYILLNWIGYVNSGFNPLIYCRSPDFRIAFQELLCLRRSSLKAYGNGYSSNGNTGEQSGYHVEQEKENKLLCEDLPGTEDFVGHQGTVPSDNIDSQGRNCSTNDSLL
Sequence of Muscarinic acetylcholine receptor M1 (Homo sapiens) (P11229 whole entry, looked up): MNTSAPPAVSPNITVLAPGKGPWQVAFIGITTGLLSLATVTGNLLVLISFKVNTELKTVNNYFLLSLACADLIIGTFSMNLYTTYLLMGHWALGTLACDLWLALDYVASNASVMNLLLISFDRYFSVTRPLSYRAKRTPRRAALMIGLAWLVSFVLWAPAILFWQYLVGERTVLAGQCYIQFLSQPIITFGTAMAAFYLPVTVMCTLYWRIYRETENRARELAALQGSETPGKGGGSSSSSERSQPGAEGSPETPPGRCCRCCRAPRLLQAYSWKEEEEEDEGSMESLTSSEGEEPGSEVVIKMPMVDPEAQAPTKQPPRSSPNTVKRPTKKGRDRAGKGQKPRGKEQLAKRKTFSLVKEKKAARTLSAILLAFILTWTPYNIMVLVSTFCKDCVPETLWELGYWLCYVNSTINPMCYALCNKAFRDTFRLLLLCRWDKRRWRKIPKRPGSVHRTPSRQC
Sequence of 5-hydroxytryptamine receptor 2A (Homo sapiens) (P28223 whole entry, looked up): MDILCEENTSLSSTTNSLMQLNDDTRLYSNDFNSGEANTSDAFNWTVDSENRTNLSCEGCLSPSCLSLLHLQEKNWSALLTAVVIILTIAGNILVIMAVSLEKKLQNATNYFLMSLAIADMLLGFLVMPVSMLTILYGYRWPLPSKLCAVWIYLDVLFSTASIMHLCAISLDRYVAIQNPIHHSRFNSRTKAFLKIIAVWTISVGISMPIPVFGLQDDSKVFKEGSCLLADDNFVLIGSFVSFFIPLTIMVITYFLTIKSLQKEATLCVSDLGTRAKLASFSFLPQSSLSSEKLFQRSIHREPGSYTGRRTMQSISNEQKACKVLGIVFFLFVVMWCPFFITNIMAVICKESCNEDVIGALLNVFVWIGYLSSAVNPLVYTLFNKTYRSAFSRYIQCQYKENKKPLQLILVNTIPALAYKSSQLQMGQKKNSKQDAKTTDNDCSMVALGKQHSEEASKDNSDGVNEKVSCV

As to `O=C1OC(CCN2CCCCC2)OC1(c1ccccc1)c1ccccc1` (configuration not stated), the Potency entry in test [1], in test [3], in test [4], in [5], in test [6] and in test [7] was “inactive” in each case. Moreover, the Potency entry in [8], in test [9], in test [10], in test [11], in test [12] and in test [14] was “inactive” each time. Moreover, the Potency entry in test [15], in [16], in test [17] and in [18] was “inactive” in each case. In addition, the Potency was 29.8 µM (active) in test [2] and 2.31 µM (active) in test [13].
As to `O=C(NC(=O)c1c(F)cccc1F)Nc1cc(Cl)c(F)c(Cl)c1F`, the Potency result in test [1], in test [2], in test [3], in test [4], in [5] and in test [6] was “inactive” in each case. In addition, the Potency entry in test [7], in test [8], in test [9], in test [10], in [11] and in test [19] was “inactive” throughout. The Potency result in test [12], in [13], in test [14], in test [15], in test [20] and in [17] was “inactive” throughout. The Potency entry in [18] was “inactive”.
As for `CCCCCCCCCCCCCN1CC(C)OC(C)C1` (configuration not stated), the Potency result in [1], in test [2], in [3], in test [4], in test [5] and in test [6] was “inactive” each time. Also, the Potency result in test [7], in test [8], in test [9], in [10], in test [11] and in [19] was “inactive” each time. Moreover, the Potency entry in [12], in test [14], in test [15], in [16], in test [17] and in test [18] was “inactive” in each case.
`CC1(C)C(/C=C(\Cl)C(F)(F)F)C1C(=O)OC(C#N)c1cccc(Oc2ccccc2)c1` (configuration not stated): the Potency result in test [1], in test [2], in test [3], in [4], in test [5] and in test [6] was “inactive” in each case. The Potency entry in test [7], in test [8], in test [9], in test [10], in test [11] and in [12] was “inactive” in each case. Moreover, the Potency entry in [13], in test [14], in [15], in test [16], in test [20] and in test [17] was “inactive” each time.
Regarding `ClC(Cl)=C(Cl)Cl`, the Potency entry in test [1], in test [2], in test [3], in [4], in test [5] and in [6] was “inactive” throughout. The Potency entry in test [7], in test [8], in [9], in test [10], in test [11] and in test [12] was “inactive” in each case. Also, the Potency result in [13], in [14], in test [15], in [16], in [17] and in test [18] was “inactive” throughout.
Take `CSc1nc(N=[N+]=[N-])nc(NC(C)C)n1`: the Potency entry in [1], in test [2], in [3], in [4], in test [5] and in [6] was “inactive” in each case. Moreover, the Potency entry in test [7], in [8], in [9], in test [10], in test [11] and in test [19] was “inactive” in each case. The Potency entry in test [13], in test [14], in test [20], in [17] and in test [18] was “inactive” throughout.
Turning to `C=C1C[C@@H]2[C@H](CC[C@]3(C)C(=O)CC[C@@H]23)[C@@]2(C)C=CC(=O)C=C12`, the Potency result in [1], in test [3], in test [4], in test [5], in test [6] and in test [7] was “inactive” throughout. The Potency entry in test [8], in test [9], in [10], in test [11], in test [19] and in test [12] was “inactive” in each case. In addition, the Potency result in test [13], in test [14], in test [17] and in test [18] was “inactive” throughout. Besides, the Potency in [2] is 29.8 µM (active).
Turning to `Oc1ccccc1Br`, the Potency entry in test [1], in test [2], in test [3], in test [4], in test [5] and in [6] was “inactive” each time. In addition, the Potency entry in test [7], in [8], in [9], in test [10], in [11] and in test [19] was “inactive” throughout. For the same compound, the Potency result in [12], in test [14], in test [20], in test [17] and in test [18] was “inactive” each time.
